In paper PMC5540273 (PLoS ONE, 2017):

Key:
Details in all cases: concentration: 1 μM, replicates: in singlicate; n = 1
[1] = test system: PIP5K1A
[2] = test system: PIP5K1C
[3] = test system: PIP5K2B
[4] = test system: T1, PIP5K2C
T1 construct: gene PIP4K2C

[5] = test system: T2, PKAC-alpha
T2 construct: gene PRKACA

[6] = test system: T3, PKAC-beta
T3 construct: gene PRKACB

[7] = test system: PKMYT1
[8] = test system: PKN1
[9] = test system: PKN2
[10] = test system: PLK1
[11] = test system: PLK2
[12] = test system: PLK3
[13] = test system: PLK4
[14] = test system: PRKCD
[15] = test system: PRKCE
[16] = test system: PRKCH
[17] = test system: PRKCI
[18] = test system: PRKCQ
[19] = test system: PRKD1
[20] = test system: PRKD2
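Further: KINOMEscan kinase panel screen.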

Row | Compound | %Inh [1] | %Inh [2] | %Inh [3] | %Inh [4] | %Inh [5] | %Inh [6] | %Inh [7] | %Inh [8] | %Inh [9] | %Inh [10] | %Inh [11] | %Inh [12] | %Inh [13] | %Inh [14] | %Inh [15] | %Inh [16] | %Inh [17] | %Inh [18] | %Inh [19] | %Inh [20]
1 | COc1ccc(Nc2nccc(N3CCC(NC(=O)Nc4cccc(OC)c4)C3)n2)cc1 (stereo not shown) [GSK1379742] | 0% | 44% | 14% | 16% | 1% | 0% | 0% | 0% | 0% | 5% | 0% | 0% | 0% | 1% | 0% | 5% | 0% | 0% | 3% | 0%
2 | NCCCC(NC(=O)c1cc(Br)c(-c2ccnc3[nH]ccc23)s1)c1ccccc1.O=C(O)C(F)(F)F.O=C(O)C(F)(F)F (stereo not shown) [GSK1287544] | 72% | 42% | 60% | 28% | 99.4% | 99.2% | 0% | 18% | 58% | 0% | 14% | 0% | 0% | 95.6% | 92.5% | 94.7% | 31% | 75% | 29% | 36%
3 | CN1CCN(CCCNc2nccc(-c3c(-c4ccc(F)cc4)nn4cc(C(F)(F)F)ccc34)n2)CC1 [GW621581] | 0% | 11% | 0% | 0% | 0% | 9% | 0% | 12% | 0% | 0% | 0% | 0% | 12% | 7% | 0% | 20% | 19% | 7% | 47% | 34%
4 | O=C(Nc1cccc(-c2nn3ccccc3c2-c2ccnc(Nc3cccc(F)c3)n2)c1)c1c(F)ccc(F)c1Cl [GSK357952] | 0% | 7% | 8% | 0% | 13% | 18% | 5% | 17% | 0% | 0% | 0% | 2% | 0% | 8% | 0% | 31% | 0% | 38% | 21% | 0%
5 | CNC(=O)c1ccccc1Nc1nc(Nc2ccc(N3CCOCC3)cc2)ncc1Cl.Cl [GSK1576028] | 45% | 0% | 85% | 57% | 96.5% | 93.6% | 32% | 55% | 52% | 96.3% | 81% | 85% | 100% | 24% | 64% | 0% | 11% | 84% | 0% | 17%
6 | CC(=O)Nc1nc2cnc(Nc3cc(NC(=O)c4cccc(C5(C#N)CC5)c4Cl)ccc3C)nc2s1 | 8% | 4% | 46% | 0% | 0% | 0% | 0% | 0% | 0% | 0% | 4% | 0% | 0% | 29% | 0% | 0% | 0% | 39% | 0% | 4%
7 | Cc1occc1-c1ncc(OC[C@@H](N)Cc2c[nH]c3ccccc23)cc1-c1ccc2[nH]nc(C)c2c1.O=C(O)C(F)(F)F [GSK682037] | 75% | 19% | 40% | 0% | 99.8% | 99.5% | 7% | 28% | 64% | 0% | 0% | 0% | 0% | 100% | 99.8% | 97.5% | 28% | 97.7% | 90% | 99.6%
8 | Cn1cc(-c2ccc3c(c2)CCN3C(=O)Cc2cccc(F)c2)c2c(N)ncnc21 [GSK2603358] | 0% | 56% | 0% | 38% | 0% | 0% | 0% | 0% | 0% | 0% | 0% | 6% | 0% | 0% | 14% | 24% | 30% | 0% | 0% | 0%
9 | CN1CCN(Cc2cccc(-c3ccc4c(Nc5ccc(Oc6ccccc6)cc5)ccnc4c3)c2)CC1 [GW578342] | 26% | 59% | 12% | 9% | 0% | 0% | 0% | 0% | 27% | 0% | 0% | 1% | 0% | 15% | 6% | 2% | 19% | 3% | 0% | 18%
10 | COCCOCCOc1cc2ncc3c4ccc(C#N)cc4[nH]c3c2cc1OC | 36% | 63% | 74% | 60% | 0% | 0% | 28% | 17% | 63% | 0% | 0% | 0% | 13% | 0% | 11% | 0% | 33% | 35% | 0% | 0%
11 | COc1cccc(-c2ccc3c(NC(=O)C4CC4)n[nH]c3n2)c1 [SB-710903] | 58% | 65% | 20% | 64% | 0% | 0% | 8% | 0% | 0% | 0% | 0% | 0% | 6% | 0% | 23% | 10% | 11% | 0% | 0% | 0%
12 | COc1cc(Nc2ncc3c(C)nc(-c4cc5ccccc5[nH]4)n3n2)cc(OC)c1OC [GW869516] | 0% | 89% | 29% | 90.3% | 0% | 51% | 25% | 0% | 0% | 19% | 23% | 24% | 0% | 43% | 0% | 0% | 45% | 0% | 0% | 0%
13 | Fc1ccc(-c2ncn(C3CCNCC3)c2-c2ccnc(Oc3ccc(-c4ccccc4)cc3)n2)cc1 [SB-245391] | 14% | 24% | 0% | 20% | 35% | 31% | 9% | 0% | 18% | 35% | 28% | 17% | 27% | 32% | 40% | 0% | 54% | 0% | 0% | 0%
14 | C[C@@H](Oc1cc(-n2cnc3cc(-c4ccnc(NCCS(C)(=O)=O)c4)ccc32)sc1C(N)=O)c1ccccc1Cl [GSK907232] | 5% | 14% | 47% | 30% | 0% | 0% | 5% | 35% | 0% | 100% | 99.2% | 99.4% | 32% | 11% | 3% | 0% | 9% | 31% | 0% | 0%
15 | O=C(Nc1n[nH]c2cc(-c3ccoc3)ccc12)C1CC1 [SB-738481] | 28% | 0% | 18% | 0% | 0% | 2% | 0% | 0% | 22% | 3% | 3% | 12% | 10% | 4% | 12% | 0% | 0% | 0% | 0% | 0%
16 | O=C(O)C(F)(F)F.O=C(O)C(F)(F)F.O=c1[nH]ccc2nc(N[C@@H]3CCCNC3)nc(Nc3ccc(S(=O)(=O)N4CCOCC4)cc3)c12 [GSK2177277] | 72% | 76% | 94.4% | 89% | 82% | 86% | 0% | 85% | 96.1% | 38% | 10% | 0% | 98.7% | 99.8% | 99.9% | 99% | 95.3% | 99.2% | 94.8% | 99.1%
17 | CN(C)Cc1ccc(-c2ccc3c(Nc4ccc(Oc5ccccn5)cc4)ccnc3c2)o1 [GW567148] | 33% | 18% | 0% | 49% | 0% | 0% | 0% | 0% | 0% | 0% | 0% | 0% | 37% | 0% | 0% | 7% | 0% | 0% | 0% | 4%
18 | CCn1c(-c2nonc2N)nc2c(C#CC(C)(C)O)nc(OC[C@H](N)c3ccccc3)cc21 [GSK943949] | 0% | 90.8% | 0% | 0% | 98% | 97.7% | 19% | 90.8% | 19% | 0% | 0% | 0% | 19% | 96.2% | 75% | 97.9% | 20% | 82% | 7% | 17%
19 | Cc1ccc(C(=O)Nc2ccc(Nc3ccnc4cc(-c5nccs5)ccc34)cc2O)cc1.Cl [GW494702] | 0% | 9% | 0% | 28% | 0% | 0% | 0% | 0% | 0% | 1% | 0% | 0% | 98.4% | 0% | 16% | 5% | 2% | 13% | 0% | 2%
20 | Cl.Cl.NCC(NCc1ccc(-c2ccnc3[nH]ccc23)s1)c1ccccc1 (stereo not shown) [GSK1321565] | 71% | 63% | 45% | 39% | 97.9% | 94.9% | 0% | 30% | 64% | 0% | 5% | 0% | 49% | 91.1% | 84% | 85% | 0% | 55% | 0% | 21%
